GALC G270D act: A Novel Cell-Based Assay to Identify Small Molecules for B -Galactocerebrosidase; 45,000 tested, 0.1% active; Potency, µM (titrated, usually from 57.5 µM), hits mostly activators; P54803; 145M-Twi-hGALC-G270D cells (Twitcher mouse brain line with human GALC G270D), HMU-beta-Gal fluorescence, 48 h; note: 0% is about no effect; nearly all actives have a fitted effect of over 65% in size
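Fluorogenic HMU-b-Gal hydrolysis (0.1 mM final, pH 5.2 citrate-phosphate with 1 mg/mL sodium taurocholate; carbonate stop buffer) measures mutant GALC activity after compound treatment of live 145M-Twi Twitcher brain cells stably carrying human GALC-G270D, with wild-type GALC line alongside; activation sought.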
FH mod: Identification of activators of human fumarate hydratase by quantitative high-throughput screening. FH coupled MDH/diaphorase resazurin fluorescence, 15 min. Fumarate hydratase, mitochondrial (Homo sapiens), P07954. AID 1347055, 2019. Potency, µM (doses to about 79.9 µM), for the others: at the highest dose activity change, negative = inhibition, usual class: inhibitors. 54,000 tested, 0.22% active; note: % is set by controls: 0 for no effect and ±100 for the full control effect; the screen sought activators but most active calls are inhibition curves; nearly all actives have a fitted effect of over 45% in size
Target sequence (P07954 whole entry, looked up): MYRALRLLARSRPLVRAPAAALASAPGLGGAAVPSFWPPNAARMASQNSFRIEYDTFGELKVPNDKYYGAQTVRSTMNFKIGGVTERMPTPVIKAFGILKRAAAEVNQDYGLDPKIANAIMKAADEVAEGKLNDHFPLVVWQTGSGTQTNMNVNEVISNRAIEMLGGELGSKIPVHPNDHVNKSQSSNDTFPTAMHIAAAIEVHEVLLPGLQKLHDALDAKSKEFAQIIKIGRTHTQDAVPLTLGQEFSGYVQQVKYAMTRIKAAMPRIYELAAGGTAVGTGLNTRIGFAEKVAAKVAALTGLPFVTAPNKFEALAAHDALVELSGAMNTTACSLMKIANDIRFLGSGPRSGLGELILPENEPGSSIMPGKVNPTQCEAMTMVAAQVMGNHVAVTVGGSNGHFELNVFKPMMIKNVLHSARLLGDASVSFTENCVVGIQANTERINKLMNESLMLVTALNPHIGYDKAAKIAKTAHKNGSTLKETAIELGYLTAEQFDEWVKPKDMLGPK
HTT-AS act: Primary qHTS for Identification of Small Molecule Activators of Huntingtin-Antisense Promoter Activity; AID 1508624, 2021; 48,000 tested, 0.24% active; HEK293 HTT-AS promoter firefly luciferase reporter, 24 h; response scale: percent change from vehicle, -100% = no light; Potency, µM (titrated, usually from 57.5 µM), for the others: at the top dose activity change, positive = activation, actives largely listed as activators; note: nearly all actives have a fitted effect of over 55% in size
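Firefly luciferase readout (Dual-Glo, 10 min RT) after 24 h, 37 °C compound exposure (final up to 57.5 uM) of HEK293 reporter cells cultured 24 h beforehand; PTC124 at 50 uM final as control inhibitor; activity scaled vehicle 0%, zero RLU -100%.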
HTT prom inh: Primary qHTS for Identification of Small Molecule Inhibitors of Huntingtin Promoter Activity; 48,000 tested, 0.93% active; AID 1508623, 2021; Potency, µM (top dose mostly 57.5 µM), for the others: top-dose activity change, negative = inhibition, hits mostly inhibitors; HEK293 HTT promoter firefly luciferase reporter, 24 h; note: nearly all actives have a fitted effect of over 50% in size
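HEK293 luciferase promoter-reporter cells (2,500/well) plated 24 h, then compounds added at up to 57.5 uM final for 24 h at 37 °C. Firefly luminescence by Dual-Glo, normalized to vehicle (0%) and zero RLU (-100%).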
Active calls of the source: *; i = inactive; ? = inconclusive; . = no result shown; [ ] = remark or other dose. In the library only some 1.3% were active in any assay of this set; here they are far more common. Calls come from the whole dose curve; as a rule, active = well fitted curve in the direction sought with a large enough effect; inconclusive = small, poorly fitted or top-dose-only effect, or another doubt; inactive = no such curve, though single readings can be large; an effect the other way counts as inactive or inconclusive. Potency is the fitted concentration of half-maximal effect.

SMILES	GALC G270D act	FH mod	HTT-AS act	HTT prom inh
CCOc1ccccc1NC(=O)CCc1c(C)nc2cc(-c3ccccc3)nn2c1C	i	-26.4%	-65.8%	?
Cc1ccc(C)c(NC(=O)c2ccc3c(c2)CCN3S(C)(=O)=O)c1	i	-0.3%	-3.3%	-1.4%
CN1C(=O)CC(C)(c2ccccc2)C1=O (configuration not stated)	i	1.4%[53.3 µM]	-10.5%	-7.6%
Cc1ccccc1CSc1nc2c(sc3ccccc32)c(=O)n1CCCOC(C)C	i	-29.1%	12.8%	-3.1%
CCOC(=O)c1cnc2ccc(OC)cc2c1NCCc1ccccc1	i	-15.3%	-76.6%	31.6µM*
COc1ccc(CCNC(=O)CCc2c(C)nc3cc(-c4ccccc4)nn3c2C)cc1OC	i	2.1%	-81.8%	?
CCOc1ccc(-c2nc(Cn3c(=O)cc(C)c4c(C)nn(-c5ccccc5)c43)c(C)o2)cc1	i	3.2%	0.2%	1.0%
O=C(Nc1ccc(F)cc1F)c1cc2c(=O)n3ccccc3nc2s1	22.4µM*	-5.5%	5.5%	-6.4%
COC1=C(OC)C(=O)C(CCCCCCCCCCO)=C(C)C1=O	i	19.3µM*	-16.9%	?
O=C(CSc1nnc2[nH]c(=O)cc(-c3ccccc3)n12)Nc1ccccc1C(F)(F)F	i	8.0%	11.2µM*	46.3%
Cc1ccc(Cl)cc1N1CCN(C(=O)c2cc3ccc4cccnc4c3[nH]2)CC1	i	-29.1%	13.4%	11.4%
O=C(COc1ccc(Cl)cc1)Nc1cc(-c2ccccc2)no1	i	5.3%	16.3%	-2.3%
Cc1nc2cc(-c3ccccc3)nn2c(C)c1CCC(=O)N1CCN(c2ccc(F)cc2)CC1	i	-21.8%	-75.4%	2µM*
COc1ccc(C)cc1NC(=O)NCc1ccc2c(c1)CCN2C(=O)c1ccccc1	i	-26.5%	-47.8%	?
Cn1c(=O)oc2cc(S(=O)(=O)N3CCC(C(=O)Nc4ccc(F)c(Cl)c4)CC3)ccc21	i	-14.8%	-16.8%	-14.8%
COc1ccc(NS(=O)(=O)c2ccc3c(c2)[C@H]2C=CC[C@H]2[C@@H](c2ccc(C(=O)O)cc2)N3)cc1	i	35.5µM*	-3.4%	-2.9%
CC1=CC(=O)c2ccccc2C1=O	i	?	-27.3%	-21.2%
CCS(=O)(=O)c1nc(S(=O)(=O)c2ccc(Cl)cc2)c(NCc2ccccc2Cl)s1	i	-10.9%	-22.7%	-17.3%
CCOC(=O)c1nnc2c(-c3ccc(OC)cc3)c(C)nn2c1N	i	1.5%	-8.1%	-12.3%
Cc1ccc(C)c(NC(=O)c2ccc3c(c2)CCCN3S(C)(=O)=O)c1	i	-3.9%	7.94µM*	33.6%
CSc1cccc(NC(=O)Nc2ccccc2OCc2cc(=O)n3cc(C)ccc3n2)c1	i	-15.1%	17.3%	36.4%
COc1ccc(C2=C(C)C(=NCCCN3CCN(c4cc(C)ccc4C)CC3)NS2(=O)=O)cc1	i	-11.1%	-35.6%	?
Cc1nc2nc(CNC(=O)c3cccc(F)c3)nn2c(C)c1CCC(=O)Nc1ccc(F)cc1	i	2.7%	4.4%	10.6%
CCOC(=O)C1=C(CN2CCN(c3ccc(C)cc3C)CC2)NC(=O)NC1c1ccc(OC)cc1 (configuration not stated)	i	?	-37.1%	28.2µM*
COc1cc(OC)c(NS(=O)(=O)c2ccc3c(c2)NC(=O)CCS3)cc1Cl	i	-14.0%	-49.2%	28.2µM*
SMILES	GALC G270D act	FH mod	HTT-AS act	HTT prom inh
CN(C(=O)Nc1cn(C)c(=O)c2ccccc12)c1ccccc1	i	35.5µM*[activator]	-22.6%	-15.7%
O=C(Nc1ccccc1F)c1ccc2c(Cl)c3c(nc2c1)CCC3	i	?	-68.5%	12.6µM*
CC(=O)c1ccc(NC(=O)CCc2c(C)nc3cc(-c4ccc(Cl)cc4)nn3c2C)cc1	i	-21.3%	-80.0%	0.282µM*
Cc1ccc(CN2COc3ccc4c(C)cc(=O)oc4c3C2)cc1	25.1µM*	-4.3%	-6.6%	-5.2%
Cc1ccc(OCC(=O)Nc2ccc(S(=O)(=O)Nc3cc(C)nc(C)n3)cc2)c(Br)c1	i	?	-24.5%	-20.8%
FC(F)(F)c1cccc(Nc2nc3nonc3nc2Nc2ccc(Cl)cc2)c1	i	?	-93.5%	0.355µM*
CCOC(=O)c1c(N)n(-c2ccc(CC)cc2)c2nc3ccccc3nc12	i	-0.6%	-21.4%	-14.9%
CC(C(=O)NCc1ccccc1Cl)n1ccc2cc(S(=O)(=O)N3CCCCC3)ccc21 (configuration not stated)	i	-20.0%	-29.3%	?
Cc1cc(=O)oc2c(C=O)c(O)ccc12	.	-10.6%	.	.
CCCCN1C(=O)c2[nH]nc(-c3ccccc3O)c2C1c1ccc(OCc2ccccc2)cc1 (configuration not stated)	i	-20.2%	-89.8%	25.1µM*
O=C(c1ccc(F)cc1)n1nc(-c2ccccc2)nc1NCc1ccc(F)cc1	i	-16.0%	7.7%	4.9%
Cc1ccc(CN2CCCn3nc(C(=O)NCc4cc(C)ccc4C)cc3C2=O)cc1	i	-15.8%	-20.7%	28.2µM*
COc1ccc(-c2cc3nc(C)c(CCC(=O)Nc4ccccc4C(C)=O)c(C)n3n2)c(OC)c1	i	-5.9%	-75.9%	14.1µM*
COc1ccccc1N=c1scc(-c2ccc(S(=O)(=O)N3CCCC3)cc2)n1C	i	-22.9%	-77.9%	3.16µM*
Cc1cccc(/C=C/c2onc(C)c2S(=O)(=O)N2CCC(C(=O)N3CCC(C)CC3)CC2)c1	i	-10.2%	-10.3%	-3.7%
Cc1ccc2nc(-c3cc(NC(=O)COc4ccc(C)c(C)c4)ccc3Cl)oc2c1	i	-21.2%	2.51µM*	6.8%
COc1cc(CNc2ccc3[nH]c(=O)[nH]c3c2)cc(Br)c1OCc1ccc(F)cc1	i	?	-35.3%	?
CC(C)OCc1cc(CN2CCN(c3ccccc3)CC2)c(O)c2ncccc12	i	?	-43.2%	12.6µM*
Fc1cccc(Cl)c1CNc1n[nH]c(-c2ccco2)n1	i	1.1%	5.01µM*	47.0%
COc1cccc(NC(=O)C2CCN(S(=O)(=O)c3cc(-c4noc(C)n4)ccc3C)CC2)c1	i	-25.6%	-53.4%	12.6µM*

Screening data as filed in PubChem BioAssay.
